This is an account of results in PubChem BioAssay.

The source made the active and inactive calls.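 Rule for the calls, unless noted: active = compound raises insulin release from rat beta cells at 5 mM glucose, no numeric limit stated; inactive = the rest.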

Test [1] in a line: Wnt pathway potentiators raising nuclear beta-catenin – imaging, WNT3A-conditioned medium, mouse C2C12, NPC library, primary screen (AID 1117326; in the data active = nuclear beta-catenin stimulation mostly above about 4.2%, no sharp cut-off; inactive = mostly below about 10%; note: reference of the scale not given here). To be noted: stronger effect = higher value.
A short description of test [2]: stimulators of insulin release from INS-1E, primary screen, cell-based, 5 mM glucose, NPC library (AID 1117329). Note: reference of the scale not given here. As to conditions: rat INS-1E insulin secretion, at 10 µM, stronger effect = higher value.
Test [3] in a line: growth inhibition of GSK3B-pretreated HCT116 cells – cell-based, CellTiter-Glo, 0.2 to 20 µM (AID 1117336;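 active = compounds lowering colon cancer cell viability after pretreatment blocking the GSK3B kinase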). To be noted: HCT116 viability after GSK3B inhibitor, at 20 µM, stronger effect = higher value.
A short description of test [4]: inhibition of endothelial tube formation, primary screen, imaging, VEGF stimulated, CD31 staining, tube area, NPC library (AID 1117340;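 active = compound that reduces growth-factor-driven endothelial tube area in a mixed cell culture, no cutoff stated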). As to conditions: VEGF-stimulated ADSC/ECFC co-culture, at 10 µM, stronger effect = higher value.
A short description of test [5]: GLP1 release stimulators, primary, NCI-H716, NPC library (AID 1117341;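 active = compound raises GLP1 secretion from the human gut endocrine cells, with no numeric limit stated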; note: reference of the scale not given here). To be noted: NCI-H716 cells, at 10 µM, stronger effect = higher value.
Test [6] in a line: HCT116 colon cancer cell growth inhibition, primary screen, CellTiter-Glo luminescence, NPC library (AID 1117342;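 active = compounds that lower survival of HCT116 colon cancer cells in the luminescence readout, no numeric limit stated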). As to conditions: at 20 µM (top of the series).
A short description of test [7]: reduced SW480 viability measured with CellTiter-Glo, NPC library, primary (AID 1117343;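 active = compounds that lower viability of the colon cancer cells in the luminescence readout, with no numeric limit stated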). As to conditions: CellTiter-Glo luminescence; at 20 µM (top of the series). In general terms: ATP-based viability assays read luminescence as a measure of living cells.
Test [8] is described as follows: NPC library primary testing for decreased DLD-1 cell viability via CellTiter-Glo (AID 1117346;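 active = compounds that lower survival of DLD-1 colon cancer cells in the luminescence readout, no cutoff given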). To be noted: DLD-1 viability, CellTiter-Glo luminescence; at 20 µM (top of the series).

In the case of `CC(C)=CCC1C(=O)N(c2ccccc2)N(c2ccccc2)C1=O`, the nuclear beta-catenin stimulation in test [1] (at 10 µM) is -0.3% (inactive); in test [1] (stimulation, at 2 µM) it was 0.3%. In addition, the insulin secretion stimulation in test [2] was -1.2% (inactive). In addition, the viability decrease in test [3] was 45.1% (inactive). Moreover, the tube area decrease in test [4] was 8.8% (inactive). In addition, in test [5], the GLP1 secretion stimulation was -1.5% (inactive). For the same compound, the inhibition of viability in test [6] was -4.6% (inactive). Also, the viability decrease (inhibition) in test [7] is 78.1% (active); in test [8], 26.2% (inactive).
As for `CO/N=C(/C(=O)N[C@@H]1C(=O)N2C(C(=O)OCOC(=O)C(C)(C)C)=C(C)CS[C@H]12)c1csc(N)n1`, the nuclear beta-catenin stimulation in test [1] (at 10 µM) is 1% (inactive); in test [1] (stimulation, at 2 µM), -2%. Moreover, the insulin secretion stimulation in test [2] is 5.9% (inactive). Besides, in test [3], the viability decrease is 7.7% (inactive). In test [4], the tube area decrease was -11.2% (inactive). In addition, the GLP1 secretion stimulation in test [5] was -21% (inactive). Also, the inhibition of viability in test [6] is 0.6% (inactive). For the same compound, the viability decrease (inhibition) in test [7] is 15% (inactive); in test [8] it was -8.3% (inactive).
Take `Cn1c(=O)c2[nH]c(Br)nc2n(C)c1=O`: the nuclear beta-catenin stimulation in test [1] (at 10 µM) is 0.6% (inactive); in test [1] (stimulation, at 2 µM), 2%. For the same compound, the insulin secretion stimulation in test [2] is 0.9% (inactive). In test [3], the viability decrease was 2.55% (inactive). Further, in test [4], the tube area decrease is 10.2% (inactive). Further, the GLP1 secretion stimulation in test [5] was 1.1% (inactive). Also, the inhibition of viability in test [6] is -3.7% (inactive). Moreover, the viability decrease (inhibition) was -17.4% (inactive) in test [7] and -0.15% (inactive) in test [8].
As to `COc1ccc(C=CC(=O)O)cc1`, the nuclear beta-catenin stimulation in test [1] (at 10 µM) is -1.4% (inactive); in test [1] (stimulation, at 2 µM), 0%. Also, in test [2], the insulin secretion stimulation is 1% (inactive). For the same compound, the viability decrease in test [3] was -39% (inactive). Besides, the tube area decrease in test [4] is 4.7% (inactive). In test [5], the GLP1 secretion stimulation is -4.2% (inactive). In addition, the inhibition of viability in test [6] is 2.2% (inactive). Further, the viability decrease (inhibition) in test [7] is -6.4% (inactive); in test [8] it was -5.9% (inactive).
Take `O=C(O)c1cn(C2CC2)c2cc(Cl)c(F)cc2c1=O`: the nuclear beta-catenin stimulation was 0% (inactive) in test [1] (at 10 µM) and -1.8% in test [1] (stimulation, at 2 µM). In addition, the insulin secretion stimulation in test [2] is 2.05% (inactive). The viability decrease in test [3] was 55.5% (active). In addition, the tube area decrease in test [4] was -14.6% (inactive). For the same compound, the GLP1 secretion stimulation in test [5] was -3.9% (inactive). Moreover, the inhibition of viability in test [6] was 42.5% (inactive). The viability decrease (inhibition) in test [7] and in test [8] was -3.8% (inactive) each time.
In the case of `CCCCCCCCCCCCCCCCN`, the nuclear beta-catenin stimulation in test [1] (at 10 µM) was 1.3% (inactive); in test [1] (stimulation, at 2 µM), 1.3%. The insulin secretion stimulation in test [2] was -2.4% (inactive). The viability decrease in test [3] was 5% (inactive). Besides, in test [4], the tube area decrease is 6.5% (inactive). The GLP1 secretion stimulation in test [5] was 0.9% (inactive). Also, in test [6], the inhibition of viability is 5.9% (inactive). Besides, the viability decrease (inhibition) in test [7] was 4.5% (inactive); in test [8], -6.6% (inactive).
Turning to `CN(C)CCOc1ccccc1Cc1ccccc1`, the nuclear beta-catenin stimulation in test [1] (at 10 µM) was -1.8% (inactive); in test [1] (stimulation, at 2 µM) it was 2.3%. Also, in test [2], the insulin secretion stimulation was 22% (active). Besides, the viability decrease in test [3] was -14% (inactive). In test [4], the tube area decrease was 4.9% (inactive). Besides, the GLP1 secretion stimulation in test [5] was -5.1% (inactive). Further, the inhibition of viability in test [6] was 11.4% (inactive). The results for the viability decrease (inhibition) in test [7] and in test [8] were 34% (inactive) and 0.8% (inactive), respectively.
For `COc1ccc(/C=C/C(=O)c2ccc(OC)cc2OC)cc1`, the nuclear beta-catenin stimulation in test [1] (at 10 µM) was 7.4% (inactive); in test [1] (stimulation, at 2 µM), -0.5%. Besides, the insulin secretion stimulation in test [2] was 2.6% (inactive). In addition, in test [3], the viability decrease was 77.7% (active). Further, the tube area decrease in test [4] is 54.9% (active). Besides, the GLP1 secretion stimulation in test [5] is -6.1% (inactive). Besides, the inhibition of viability in test [6] is 58.1% (active). For the same compound, the viability decrease (inhibition) was 94.5% (active) in test [7] and 81.6% (active) in test [8].
For `CN1CCN(N)CC1`, the nuclear beta-catenin stimulation in test [1] (at 10 µM) is 1.1% (inactive); in test [1] (stimulation, at 2 µM) it was 0.7%. The insulin secretion stimulation in test [2] was 1.5% (inactive). In test [3], the viability decrease is -1.2% (inactive). Moreover, in test [4], the tube area decrease was -7.3% (inactive). For the same compound, the GLP1 secretion stimulation in test [5] is 0.5% (inactive). The inhibition of viability in test [6] was 0.1% (inactive). Also, the values for the viability decrease (inhibition) in test [7] and in test [8] were -13.8% (inactive) and 10.2% (inactive), respectively.
For `C[C@H]1C[C@H]2[C@@H]3CCC4=CC(=O)C=C[C@]4(C)[C@@]3(Cl)[C@@H](O)C[C@]2(C)[C@@]1(O)C(=O)CO`, the nuclear beta-catenin stimulation in test [1] (at 10 µM) was 0.9% (inactive); in test [1] (stimulation, at 2 µM) it was 0.5%. In addition, in test [2], the insulin secretion stimulation was 6.9% (inactive). In test [3], the viability decrease is -136% (inactive). The tube area decrease in test [4] is 14.4% (inactive). Also, in test [5], the GLP1 secretion stimulation was -0.3% (inactive). Besides, the inhibition of viability in test [6] was 15.8% (inactive). For the same compound, the viability decrease (inhibition) in test [7] is 70.7% (active); in test [8], 13.2% (inactive).
Regarding `CC(=O)c1cc2ccccc2s1`, the nuclear beta-catenin stimulation in test [1] (at 10 µM) was 2.1% (inactive); in test [1] (stimulation, at 2 µM), 1.1%. Also, the insulin secretion stimulation in test [2] was -1.3% (inactive). In addition, the viability decrease in test [3] is 32.7% (inactive). Also, the tube area decrease in test [4] is -3.8% (inactive). For the same compound, the GLP1 secretion stimulation in test [5] was 0.1% (inactive). The inhibition of viability in test [6] was 31.2% (inactive). Also, the values for the viability decrease (inhibition) in test [7] and in test [8] were 32.8% (inactive) and 26.6% (inactive), respectively.
Take `Nc1nnnn1-c1ccccc1`: the nuclear beta-catenin stimulation was -0.2% (inactive) in test [1] (at 10 µM) and 0.5% in test [1] (stimulation, at 2 µM). Besides, the insulin secretion stimulation in test [2] is -1.6% (inactive). In test [3], the viability decrease is -7.65% (inactive). Further, the tube area decrease in test [4] was -14.5% (inactive). Further, in test [5], the GLP1 secretion stimulation is 2.4% (inactive). For the same compound, in test [6], the inhibition of viability is 5.4% (inactive). Further, the figures for the viability decrease (inhibition) in test [7] and in test [8] were 56.4% (active) and -1.05% (inactive), respectively.
Consider `CC(C)Cc1ccc(C(C)C(=O)OCc2ccccn2)cc1` (stereo not given), for which the nuclear beta-catenin stimulation in test [1] (at 10 µM) was -0.2% (inactive); in test [1] (stimulation, at 2 µM) it was 1.5%. Also, in test [2], the insulin secretion stimulation was -0.3% (inactive). The viability decrease in test [3] was -24% (inactive). Also, the tube area decrease in test [4] was -19.1% (inactive). Moreover, the GLP1 secretion stimulation in test [5] is 0.1% (inactive). Further, the inhibition of viability in test [6] was 22.8% (inactive). The viability decrease (inhibition) in test [7] was 40.9% (inactive); in test [8], 19.1% (inactive).
For the compound `O=C(C1CCCCC1)N1CC(=O)N2CCCc3ccccc3C2C1` (stereo not given), the nuclear beta-catenin stimulation is 1.4% (inactive) in test [1] (at 10 µM) and 2.7% in test [1] (stimulation, at 2 µM). Moreover, the insulin secretion stimulation in test [2] was 0.6% (inactive). The viability decrease in test [3] was 6.6% (inactive). Moreover, in test [4], the tube area decrease was 12.9% (inactive). For the same compound, the GLP1 secretion stimulation in test [5] is 5.2% (inactive). In addition, in test [6], the inhibition of viability was -9.2% (inactive). Also, the viability decrease (inhibition) in test [7] is -250% (inactive); in test [8] it was -3.1% (inactive).
`NC(=O)CC[C@@H]1NC(=O)[C@H](Cc2ccccc2)NC(=O)[C@H](Cc2ccc(O)cc2)NC(=O)CCSSC[C@@H](C(=O)N2CCC[C@H]2C(=O)N[C@@H](CCCN=C(N)N)C(=O)NCC(N)=O)NC(=O)[C@H](CC(N)=O)NC1=O`: the nuclear beta-catenin stimulation in test [1] (at 10 µM) is -0.6% (inactive); in test [1] (stimulation, at 2 µM) it was -1.2%. For the same compound, the insulin secretion stimulation in test [2] was 0.8% (inactive). In test [3], the viability decrease is 8.4% (inactive). Besides, in test [4], the tube area decrease is 3.9% (inactive). For the same compound, the GLP1 secretion stimulation in test [5] is 2.4% (inactive). Also, in test [6], the inhibition of viability was 1% (inactive). Further, the viability decrease (inhibition) in test [7] is 1.3% (inactive); in test [8] it was -0.2% (inactive).
